In the library only some 1.8% were active in any assay of this set; here they are far more common.
NALP3 yeast inh – inhibitors of NALP3 inflammasome in yeast. Yeast reconstituted NLRP3/ASC/caspase-1, beta-gal luminescence, 24 h. inhibition, % at 10 µM. 330,000 tested, 0.39% active. AID 2825;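 active = inhibition of 50% or more; inactive = inhibition below 50%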
NALP1 inh – inhibitors of NALP1 inflammasome in yeast; S. cerevisiae NALP1/ASC/caspase-1 growth, X-gal OD620, 72 h; inhibition, % at 10 µM; 280,000 tested, 0.61% active; in the data active = inhibition mostly above about 24%, no sharp cut-off; inactive = mostly below about 32%
SUMO Mot1 rescue – inhibitors of SUMOylation pathway: yeast Mot1-301 growth rescue. S. cerevisiae Mot1-301 growth rescue, ATP luminescence, 38.5C; percent above DMSO median, 100 means doubled. growth rescue, % at 18.8 µM. 320,000 tested, 1% active. AID 2716;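 active = every valid replicate shows activation above 250% relative to neutral control wells; inactive = the rest, any valid replicate at or below 250%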
PolyA inhibitor – yeast polyadenylation inhibition. activity score, % at 12 µM. 300,000 tested, 0.02% active. S. cerevisiae SKY197-pL101 polyadenylation reporter, beta-gal luminescence; efflux-impaired pdr1/pdr3 knockout yeast; score 100 = 6 SD above DMSO. AID 1875;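 active = lowest replicate activity score at least 50, where 100 means six control SD above control mean; inconclusive = lowest score under 50 but half or more replicates reach 50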;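 also: yeast exposed to compound for 9 h at 30 °C; higher score means more reporter readthrough which indicates perturbed polyadenylation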
Numbers stand for hits; - = inactive; ? = inconclusive; . = not tested or not shown; + = active, no number; ! = not confirmed by another sample.

SMILES	NALP3 yeast inh	NALP1 inh	SUMO Mot1 rescue	PolyA inhibitor
CCn1c(SCC(=O)N2CCCCC2)nnc1-c1ccc(S(=O)(=O)N2CCN(C)CC2)cc1	-	-	-	-
O=C(Nc1ccncc1)c1cccc(F)c1	-	-	-	-
O=C(/C(=C/O)N=Nc1ccccc1)c1ccc(Cl)cc1	-	26	-	-
COc1cc([C@@H]2CC=C(C(=O)O)[C@H](c3ccc(F)cc3)N2S(=O)(=O)c2ccc(C)cc2)cc(OC)c1OC	-	.	-	.
O=C(OCc1ccc(Cl)cc1Cl)c1cccnc1Cl	-	-	-	-
COC(=O)C1CCN(C(=O)Cc2ccc(Br)cc2)CC1	-	-	-	-
Cc1nn(-c2ccccc2)c(-c2ccccc2[N+](=O)[O-])c1C(=O)O	-	-	294	-
CCN1CCN(c2ccc(NC(=O)c3cccc(OCc4ccccc4)c3)cc2)CC1	-	-	-	-
CC(C)c1ccc(N2C(=O)CC(Sc3ncn[nH]3)C2=O)cc1 (stereo unspecified)	-	101	.	-
O=C(COC(=O)/C=C/c1cccs1)NC(c1ccccc1)c1ccccc1	-	-	-	150
Cc1ccc(-n2c(O)c(/C=N/c3ncn[nH]3)c3ccccc3c2=O)cc1	-	-	-	-
Fc1ccc(Nc2ccnc(Nc3ccc(F)cc3)n2)cc1	-	84	-	-
CCNC(=S)N/N=C1\CCCCc2ccccc21	-	-	-	-
O=C(Oc1cccc2cccnc12)c1ccc(N2C(=O)C3C4CCC(C4)C3C2=O)cc1 (stereo unspecified)	-	59	-	-
CC1CCN(CCOCCOc2ccc(Br)cc2Cl)CC1	-	-	-	-
Cc1cc2c(n1-c1ccc(C(N)=O)cc1)CC(C)(C)CC2=O	-	-	-	-
CCOC(=O)C1CCCCN1Cc1ccc(F)cc1 (stereo unspecified)	-	43	-	-
C=CCN(C(=O)c1csnn1)C(C(=O)NC1CCCCC1)c1ccc(C)cc1 (stereo unspecified)	-	-	-	-
CC(C)OC(=O)C(=O)NNc1ccccc1	-	-	-	-
CC(=O)N1CCc2cc(S(=O)(=O)Nc3ccc(C)cc3C)ccc21	-	-	-	-
Cc1ccc(N2CCN(c3ccc(C)cc3)C2c2cccnc2)cc1	-	40	-	-
COc1ccc(CCNC(=O)CCNS(=O)(=O)c2ccc3c(c2)CCN3C(C)=O)cc1OC	-	-	-	.
Cc1ccc(C)c(S(=O)(=O)N2CCCCC2CCNC(=O)C(=O)NCc2ccncc2)c1 (stereo unspecified)	-	.	-	-
CC(=O)C1=C(C)Nc2ncnn2C1c1cccc(O)c1 (stereo unspecified)	-	-	335.9	-
CN(C)CCCN(C(=O)CCc1ccccc1)c1nc2ccc(Cl)cc2s1	-	64	-	-
SMILES	NALP3 yeast inh	NALP1 inh	SUMO Mot1 rescue	PolyA inhibitor
[N-]=[N+]=CC(=O)C(O)(c1ccccc1)C(Cl)c1ccccc1 (stereo unspecified)	-	.	301.5	-
CCN(CC)c1ccc(/C=C2/SC(=O)N(C(C)C)C2=O)o1	.	58	.	-
CCCn1c(C)cc(/C=C(\C#N)C(=O)OCC(=O)NC(=O)NC(C)(C)C)c1C	-	-	-	-
CC(C)(C)C1=CC(=Nc2ccccc2N)C=C(C(C)(C)C)C1=O	-	-	-	-
COc1ccc(-c2cc(C(F)(F)F)nc(-n3cc(Br)cn3)n2)cc1	-	-	.	-
COC(=O)CCC(=O)NC(=S)Nc1cc(Cl)ccc1Cl	-	42	-	-
Cc1nc(C)c(-c2ccn(C(=O)NC(C)C)n2)s1	-	-	-	-
Cc1ccc(CN2CCN(/N=C/c3ccc(C(F)(F)F)cc3)CC2)c(C)c1	-	-	326	-
Cc1ccc2[nH]c(C(F)(F)F)cc(=O)c2c1	-	-	342	-
Cc1nc(SCC(=O)c2ccc(F)cc2)c([N+](=O)[O-])[nH]1	-	-	-	-
O=C(CN1CCCC1)N/N=C/c1ccc(-c2cccc(Cl)c2)o1	-	32	-	-
COC(=O)c1c(NC(=S)Nc2cc(OC)c(Cl)cc2OC)sc2c1CCCCC2	-	-	-	-
CSc1nc(-c2ccccc2)nc(N2CCN(C)CC2)c1C(C)=O	-	34	-	-
N#C/C(=N\Nc1cccc2ccccc12)c1nnc2n1CCCCC2	-	-	+	-
Oc1ccc(Cl)cc1-c1cc(C(F)(F)C(F)F)nc(-c2ccccc2)n1	-	43	-	-
CCCCCOc1ccc(Br)cc1/C(C)=N/NC1=NCCN1	-	83	-	-
CC(C)(C)C(=O)c1cn(CC(=O)O)c2ccccc12	-	-	-	-
CC1CCCN(CCCOc2ccc(Br)cc2Cl)C1 (stereo unspecified)	-	26	-	-
COc1ccc(C(=O)Nc2ccccc2C(=O)NCCN2CCOCC2)cc1	-	-	-	-
Cc1cc(C)c(NC(=O)C2CCCCN2C)c(C)c1 (stereo unspecified)	-	40	-	-
CN(C)CCCN(C(=O)COc1ccccc1)c1nc2ccc(Cl)cc2s1	-	-	-	-
CCOC(=O)c1[nH]c(C)c(CCC(=O)O)c1C	-	41!	-	-
Nc1ccccc1C(=O)N1CCC(O)(c2ccc(Cl)cc2)CC1	-	-	325	-
Cc1cc(Cl)ccc1C(=O)C1CCCN(C(=O)c2snnc2C)C1 (stereo unspecified)	-	-	-	55
CCc1ccc2[nH]c(=O)c(CN(Cc3ccco3)C(=S)NCC3CCCO3)cc2c1 (stereo unspecified)	-	38.0	-	-
SMILES	NALP3 yeast inh	NALP1 inh	SUMO Mot1 rescue	PolyA inhibitor
Cc1ccnc(NC(=O)CCCc2c[nH]c3ccccc23)c1	-	-	-	-
Cc1cc(C)c(C(CC(=O)c2cccs2)C(C#N)C#N)c(C)c1 (stereo unspecified)	-	-	477	-
Cc1ccc(CONC(=O)c2ccc(Cl)cc2)cc1	-	.	-	.
CN(CCO)c1cnccn1	-	-	580	-
CCOc1ccc(Nc2nc3ccccc3n3nnnc23)cc1	-	42	-	-
COc1ccc(NCc2ccc([N+](=O)[O-])s2)cc1	-	62	-	-
CN1CCN(CC(=O)N(Cc2c(C#N)c3ccccc3n2C)c2ccccc2)CC1	-	30	-	-
Cc1ccc2c(c1)c(N=Nc1ccc([N+](=O)[O-])cc1)c(O)n2C	-	33.1	-	-
CC(C)N=C1NN=C(c2cccs2)CS1	-	-	-	-
CCOC(=O)c1[nH]c(C)c(CCC(=O)OC)c1C	-	-	-	-
CCn1c(SCC(=O)N2CCCC(C)C2)nnc1-c1ccc(S(=O)(=O)N2CCN(C)CC2)cc1 (stereo unspecified)	-	35.2	-	-
O=C(/C(=C/c1ccc(Cl)cc1)c1nc2ccccc2[nH]1)c1cccs1	-	-	521	-
COc1ccc(-c2cc(C(F)F)n3ncc(C(=O)Nc4cc(C)on4)c3n2)cc1	-	43	-	-
CCc1ccc(S(=O)(=O)NCc2ccc(N3CCN(C)CC3)cc2)cc1	-	-	-	-
